{"source": "the supplement of paper PMC10037445", "key": {"RAW-Dual [1]": {"test_system": "RAW-Dual", "experiment": "IRF Lucia reporter activity, fold change vs agonist alone; higher = enhanced IRF activity", "settings": "library stock concentration (final ~1000-fold dilution): 10 mM; cytotoxicity flag (confluency mask): not cytotoxic; agonist: MPLA (TLR4) […]", "procedure,_shortened": "(§1)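 After 50 nL of library stock was delivered by pin tool to RAW-Dual macrophages (50,000 cells/well, DMEM, 384-well plates), a PRR agonist was added 1 h later and the plates were kept at 37 °C, 5% CO2. Twenty hours later, IRF was read from supernatant by QuantiLuc luminescence and NF-κB by QuantiBlue absorbance at 620 nm. Reporter activity is stated as fold change over agonist-alone wells. Wells with IncuCyte confluency under 70% of agonist controls in both mask sets were counted as cytotoxic.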"}, "RAW-Dual [2]": {"test_system": "RAW-Dual", "experiment": "IRF Lucia reporter activity, fold change vs agonist alone; cytotoxicity flag (confluency mask): not cytotoxic; higher = enhanced IRF activity", "procedure,_shortened": "as §1"}, "RAW-Dual [3]": {"test_system": "RAW-Dual", "experiment": "IRF Lucia reporter activity, fold change vs agonist alone; cytotoxicity flag (confluency mask): cytotoxic (confluency <70% of control); higher = enhanced IRF activity", "procedure,_shortened": "as §1"}, "[4]": {"settings": "agonist: 3'3'-cGAMP (STING) 10 ug/mL"}}, "note": "Whole data set: some 2,900 compounds, median “IRF Lucia reporter activity, fold change vs agonist alone” near 0.9, cut for the highest 2% near 2.8. Shown is part of a subset that was picked to be rich in the highest values."}
{"smiles": "COc1cc(F)c(C(C)C)cc1-c1ccc(C(F)(F)F)cc1CN1C(=O)OC(c2cc(C(F)(F)F)cc(C(F)(F)F)c2)C1C", "note": "(stereo not given)", "values": [{"measurement": "IRF Lucia reporter activity", "setting": "RAW-Dual [1]", "value": 1.1}]}
{"smiles": "COc1cc(F)c(C(C)C)cc1-c1ccc(C(F)(F)F)cc1CN1C(=O)OC(c2cc(C(F)(F)F)cc(C(F)(F)F)c2)C1C", "note": "(stereo not given) (library stock concentration (final ~1000-fold dilution): 10 mM)", "values": [{"measurement": "IRF Lucia reporter activity", "setting": "RAW-Dual [2]; [4]", "value": 1.12}, {"measurement": "IRF Lucia reporter activity", "setting": "RAW-Dual [2]; agonist: LPS (TLR4) 0.1 ug/mL", "value": 1.14}]}
{"smiles": "CC(C)(O)CNc1ncc(-c2ccnc(Nc3ccnc(Cl)c3)n2)c(CC2CC2)n1", "note": "(library stock concentration (final ~1000-fold dilution): 10 mM)", "values": [{"measurement": "IRF Lucia reporter activity", "setting": "RAW-Dual [2]; [4]", "value": 0.0702}, {"measurement": "IRF Lucia reporter activity", "setting": "RAW-Dual [2]; agonist: LPS (TLR4) 0.1 ug/mL", "value": 3.2}]}
{"smiles": "Cc1ccc(NC(=O)c2ccc(CN3CCN(C)CC3)cc2)cc1Nc1nccc(-c2cccnc2)n1", "values": [{"measurement": "IRF Lucia reporter activity", "setting": "RAW-Dual [1]", "value": 1.29}]}
{"smiles": "Cc1nc(N)sc1-c1ccnc(Nc2ccc(N3CCOCC3)cc2)n1", "values": [{"measurement": "IRF Lucia reporter activity", "setting": "RAW-Dual [1]", "value": 0.0284}]}
{"smiles": "CC(C)(O)CNc1nc(Nc2ccnc(C(F)(F)F)c2)nc(-c2cccc(C(F)(F)F)n2)n1", "note": "(library stock concentration (final ~1000-fold dilution): 10 mM)", "values": [{"measurement": "IRF Lucia reporter activity", "setting": "RAW-Dual [2]; [4]", "value": 1}, {"measurement": "IRF Lucia reporter activity", "setting": "RAW-Dual [2]; agonist: LPS (TLR4) 0.1 ug/mL", "value": 1.29}]}
{"smiles": "CC(C)(O)CNc1ncc(-c2ccnc(Nc3ccncc3)n2)c(CC2CC2)n1", "note": "(library stock concentration (final ~1000-fold dilution): 10 mM)", "values": [{"measurement": "IRF Lucia reporter activity", "setting": "RAW-Dual [2]; [4]", "value": 0.364}, {"measurement": "IRF Lucia reporter activity", "setting": "RAW-Dual [2]; agonist: LPS (TLR4) 0.1 ug/mL", "value": 10.3}]}
{"smiles": "COc1cc(N2CCN(C)CC2)ccc1Nc1nccc(-c2cn(C)c3cnccc23)n1", "values": [{"measurement": "IRF Lucia reporter activity", "setting": "RAW-Dual [1]", "value": 0.246}]}
{"smiles": "COc1cc(N2CCN(C)CC2)ccc1Nc1nccc(-c2cn(C)c3cnccc23)n1", "note": "(library stock concentration (final ~1000-fold dilution): 10 mM)", "values": [{"measurement": "IRF Lucia reporter activity", "setting": "RAW-Dual [2]; [4]", "value": 0.0231}, {"measurement": "IRF Lucia reporter activity", "setting": "RAW-Dual [2]; agonist: LPS (TLR4) 0.1 ug/mL", "value": 0.154}]}
{"smiles": "Cc1ccc(NC(=O)c2ccc(CN3CCN(C)CC3)cc2)cc1Nc1nccc(-c2cccnc2)n1", "note": "(library stock concentration (final ~1000-fold dilution): 10 mM)", "values": [{"measurement": "IRF Lucia reporter activity", "setting": "RAW-Dual [2]; [4]", "value": 0.549}, {"measurement": "IRF Lucia reporter activity", "setting": "RAW-Dual [2]; agonist: LPS (TLR4) 0.1 ug/mL", "value": 0.944}]}
{"smiles": "Cc1nc(N)sc1-c1ccnc(Nc2ccc(N3CCOCC3)cc2)n1", "note": "(library stock concentration (final ~1000-fold dilution): 10 mM)", "values": [{"measurement": "IRF Lucia reporter activity", "setting": "RAW-Dual [2]; [4]", "value": 0.0149}, {"measurement": "IRF Lucia reporter activity", "setting": "RAW-Dual [2]; agonist: LPS (TLR4) 0.1 ug/mL", "value": 0.023}]}
{"smiles": "Nc1ncc(-c2ccnc(Nc3ccncc3)n2)c(CC2CC2)n1", "note": "(library stock concentration (final ~1000-fold dilution): 10 mM)", "values": [{"measurement": "IRF Lucia reporter activity", "setting": "RAW-Dual [3]; [4]", "value": 0.336}, {"measurement": "IRF Lucia reporter activity", "setting": "RAW-Dual [3]; agonist: LPS (TLR4) 0.1 ug/mL", "value": 3.92}]}
{"smiles": "Cc1c(NC(=O)OCC2COCCN2)cn2ncnc(Nc3ccc4c(cnn4Cc4cccc(F)c4)c3)c12", "note": "(stereo not given) (library stock concentration (final ~1000-fold dilution): 10 mM)", "values": [{"measurement": "IRF Lucia reporter activity", "setting": "RAW-Dual [2]; [4]", "value": 0.267}, {"measurement": "IRF Lucia reporter activity", "setting": "RAW-Dual [2]; agonist: LPS (TLR4) 0.1 ug/mL", "value": 1.28}]}
{"smiles": "Cc1c(NC(=O)OCC2COCCN2)cn2ncnc(Nc3ccc4c(cnn4Cc4cccc(F)c4)c3)c12", "note": "(stereo not given)", "values": [{"measurement": "IRF Lucia reporter activity", "setting": "RAW-Dual [1]", "value": 1.3}]}
{"smiles": "O=C(CCc1ccc(O)cc1)c1c(O)cccc1OC1OC(CO)C(O)C(O)C1O", "note": "(stereo not given)", "values": [{"measurement": "IRF Lucia reporter activity", "setting": "RAW-Dual [1]", "value": 1.01}]}
{"smiles": "O=C(CCc1ccc(O)cc1)c1c(O)cccc1OC1OC(CO)C(O)C(O)C1O", "note": "(stereo not given) (library stock concentration (final ~1000-fold dilution): 10 mM)", "values": [{"measurement": "IRF Lucia reporter activity", "setting": "RAW-Dual [2]; [4]", "value": 0.943}, {"measurement": "IRF Lucia reporter activity", "setting": "RAW-Dual [2]; agonist: LPS (TLR4) 0.1 ug/mL", "value": 0.918}]}
{"smiles": "CC(c1ccc2nccn2c1)n1nnc2ncc(-c3cnn(C)c3)nc21", "note": "(stereo not given) (library stock concentration (final ~1000-fold dilution): 10 mM)", "values": [{"measurement": "IRF Lucia reporter activity", "setting": "RAW-Dual [2]; [4]", "value": 0.953}, {"measurement": "IRF Lucia reporter activity", "setting": "RAW-Dual [2]; agonist: LPS (TLR4) 0.1 ug/mL", "value": 1.15}]}
{"smiles": "CN(C)CCSSCCNC(=O)C1CCN(C(=O)CSc2ccc(Cl)cc2)CC1.O=C(O)C(F)(F)F", "note": "(library stock concentration (final ~1000-fold dilution): 10 mM)", "values": [{"measurement": "IRF Lucia reporter activity", "setting": "RAW-Dual [2]; [4]", "value": 0.396}, {"measurement": "IRF Lucia reporter activity", "setting": "RAW-Dual [2]; agonist: LPS (TLR4) 0.1 ug/mL", "value": 0.778}]}
{"smiles": "CN(C)CCSSCCNC(=O)C1CCN(C(=O)CSc2ccc(Cl)cc2)CC1.O=C(O)C(F)(F)F", "values": [{"measurement": "IRF Lucia reporter activity", "setting": "RAW-Dual [1]", "value": 0.751}]}
{"smiles": "O=C1OC(COc2ccccc2[N+](=O)[O-])CC1Cc1ccccc1", "note": "(stereo not given) (library stock concentration (final ~1000-fold dilution): 10 mM)", "values": [{"measurement": "IRF Lucia reporter activity", "setting": "RAW-Dual [2]; [4]", "value": 1.23}, {"measurement": "IRF Lucia reporter activity", "setting": "RAW-Dual [2]; agonist: LPS (TLR4) 0.1 ug/mL", "value": 1.23}]}
{"smiles": "O=c1cccccc1O", "note": "(library stock concentration (final ~1000-fold dilution): 10 mM)", "values": [{"measurement": "IRF Lucia reporter activity", "setting": "RAW-Dual [2]; [4]", "value": 0.664}, {"measurement": "IRF Lucia reporter activity", "setting": "RAW-Dual [2]; agonist: LPS (TLR4) 0.1 ug/mL", "value": 0.952}]}
{"smiles": "O=c1cccccc1O", "values": [{"measurement": "IRF Lucia reporter activity", "setting": "RAW-Dual [1]", "value": 1.24}]}
{"smiles": "NC(=O)c1cc(F)cc2c1C(=O)N(C1CCN(C3CCC(F)(F)CC3)CC1)C2", "note": "(library stock concentration (final ~1000-fold dilution): 10 mM)", "values": [{"measurement": "IRF Lucia reporter activity", "setting": "RAW-Dual [2]; [4]", "value": 0.94}, {"measurement": "IRF Lucia reporter activity", "setting": "RAW-Dual [2]; agonist: LPS (TLR4) 0.1 ug/mL", "value": 0.923}]}
{"smiles": "O=C(Nc1nc2cccc(-c3ccc(CN4CCS(=O)(=O)CC4)cc3)n2n1)C1CC1", "note": "(library stock concentration (final ~1000-fold dilution): 10 mM)", "values": [{"measurement": "IRF Lucia reporter activity", "setting": "RAW-Dual [2]; [4]", "value": 1.1}, {"measurement": "IRF Lucia reporter activity", "setting": "RAW-Dual [2]; agonist: LPS (TLR4) 0.1 ug/mL", "value": 3.4}]}
